Screening data as filed in PubChem.
The list is not random: actives were taken first. Their share in the collection is about 9.4%.
ELG1 DNA repair = ELG1-dependent DNA repair inhibition | 330,000 compounds, 2.3% hits | HEK293T ELG1-luciferase reporter, luminescence, 16 h; DNA damage induced by 5-fluorouridine | Potency, µM (top dose mostly 46.1 µM), for the others: at the highest dose activity change, negative = inhibition, actives largely listed as inhibitors; note: % is set by controls: 0 for no effect and ±100 for the full control effect; nearly all actives have a fitted effect of over 55% in size
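5-Fluorouridine DNA damage + compound/DMSO, 2,000 cells/well, 16 h, 37 °C/5% CO2. ONE-Glo, 30 min RT, luminescence. Readout = decrease in reporter signal.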
FLuc counter = counter-screen for miR-21 project: firefly luciferase inhibitors or activators | Potency, µM (series often up to 57.5 µM), without a hit: at the highest dose activity change, negative = inhibition, hits mostly inhibitors | P08659 | purified FLuc, Km substrates, luminescence inhibition | 360,000 compounds, 6.9% hits | AID 588342;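 note: plate controls were vehicle for no effect and reference inhibitor for full effect; nearly all actives have a fitted effect of over 55% in size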
Target sequence (P08659 whole entry, looked up): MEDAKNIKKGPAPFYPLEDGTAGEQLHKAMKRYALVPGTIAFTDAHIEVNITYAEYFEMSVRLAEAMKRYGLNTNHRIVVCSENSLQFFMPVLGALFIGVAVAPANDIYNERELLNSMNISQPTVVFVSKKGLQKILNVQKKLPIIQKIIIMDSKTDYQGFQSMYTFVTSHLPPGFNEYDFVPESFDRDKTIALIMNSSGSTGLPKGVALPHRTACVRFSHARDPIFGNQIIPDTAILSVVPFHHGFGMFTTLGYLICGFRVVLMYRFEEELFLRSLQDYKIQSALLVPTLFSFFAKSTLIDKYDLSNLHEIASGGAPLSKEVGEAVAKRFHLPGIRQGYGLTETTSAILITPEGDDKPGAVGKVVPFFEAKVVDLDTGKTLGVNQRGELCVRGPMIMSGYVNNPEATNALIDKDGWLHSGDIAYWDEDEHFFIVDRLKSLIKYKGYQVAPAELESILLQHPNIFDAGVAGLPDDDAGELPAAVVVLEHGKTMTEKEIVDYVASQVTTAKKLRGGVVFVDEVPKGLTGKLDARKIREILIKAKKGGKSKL
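Biochemical qHTS of compounds, final roughly 60 µM downward over six points, against 10 nM purified firefly luciferase using Km concentrations of substrates (10 uM D-luciferin, 10 uM ATP) in Tris acetate pH 7.5 buffer; luminescence output.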
Rab9 promoter act = activates the Rab9 promoter; AID 485297; Potency, µM (series often up to 9.22 µM), for inactives: at the highest dose activation, negative = inhibition, actives largely listed as activators; 320,000 compounds, 2.8% hits; Huh7 Rab9 promoter-luciferase reporter, luminescence, 24 h; note: % of control where 0% means no effect; nearly all actives have a fitted effect of over 60% in size
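Measured in stably transfected Huh7 cells bearing a Rab9 promoter–luciferase construct: 24 h compound treatment at 37 °C, followed by luminescence detection.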
SMN2 splice enh = SMN2 splice variant enhancement; Potency, µM (doses to about 46.1 µM), inactives show at the top dose activity change, positive = activation, actives largely listed as activators; 210,000 compounds, 2.8% hits; HEK293 SMN2-luciferase splicing reporter, luminescence, 30-36 h; note: % of control where 0% means no effect; nearly all actives have a fitted effect of over 55% in size
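qHTS luciferase splicing reporter: luminescence rises when SMN2 exon 7 is included in transfected HEK293 cells. Compound exposure lasted 30-36 h at 37C, with 4.5 mM final sodium butyrate as control, followed by a ONE-Glo read.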
ELG1 genotox = genotoxicity induction in ELG1-luciferase HEK293T cells; HEK293T ELG1-luciferase reporter, luminescence, 16 h; 330,000 compounds, 1.3% hits; Potency, µM (highest dose often 46 µM), inactives show top-dose activity change, positive = activation, hits mostly activators; AID 504466; note: % of control where 0% means no effect; nearly all actives have a fitted effect of over 60% in size
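After overnight (16 hr) compound treatment at 37 °C, ELG1-luciferase HEK293T cells were lysed with ONE-Glo; luminescence quantified 30 min later at room temperature.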
NPC1 promoter act = NPC1 promoter activation. 320,000 compounds, 2.4% hits. Huh7 NPC1 promoter luciferase reporter, 24 h. Potency, µM (titrated, usually from 9.22 µM), inactives show at the highest dose activation, usual class: activators. AID 485313; note: % of control where 0% means no effect; nearly all actives have a fitted effect of over 60% in size
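Stably transfected Huh7 (NPC1 promoter→luciferase), 1500 cells/well in Opti-MEM + 10% FBS, 2 h settle, then compound 24 h at 37 °C. Luminescence after 10 min with Amplite reagent.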
Active calls of the source: *. Calls come from the whole dose curve; as a rule, active = well fitted curve in the direction sought with a large enough effect; inconclusive = small, poorly fitted or top-dose-only effect, or another doubt; inactive = no such curve, though single readings can be large; an effect the other way counts as inactive or inconclusive. Potency is the fitted concentration of half-maximal effect.

How did O=C(N/N=C/c1cccc(F)c1)c1c(O)c2ccccc2[nH]c1=O do in these assays?
ELG1 DNA repair: inconclusive; FLuc counter: 4%; Rab9 promoter act: inconclusive; SMN2 splice enh: -22%; ELG1 genotox: inconclusive; NPC1 promoter act: inconclusive

Results for CCC(=O)NC(c1ccc(C)cc1)c1cc(Cl)c2cccnc2c1O (stereo not drawn) ?
ELG1 DNA repair: 3.7µM*; ELG1 genotox: 5%

Results for O=C(NCCc1ccccc1)C1CCC(=O)N(Cc2ccc(Cl)cc2)C1 (stereo not drawn) ?
ELG1 DNA repair: 1%; FLuc counter: -3%; Rab9 promoter act: 0%; ELG1 genotox: 2%; NPC1 promoter act: 4%

How did Oc1ccccc1N=Nc1nc(-c2ccccc2)c(-c2ccccc2)[nH]1 do in these assays?
ELG1 DNA repair: -7%; FLuc counter: inconclusive; Rab9 promoter act: -18%; SMN2 splice enh: -120%; ELG1 genotox: 0%; NPC1 promoter act: -17%

Results for O=C1C2C3C=CC(C3)C2C(=O)N1/N=C/c1cn(Cc2ccccc2)c2ccccc12 (stereo not drawn) ?
ELG1 DNA repair: 28%; FLuc counter: inconclusive; Rab9 promoter act: 6%; SMN2 splice enh: -5%; ELG1 genotox: 11%; NPC1 promoter act: 5%

Results for Cc1ccn2c(=O)cc(COc3cccc(NC(=O)Nc4cccc(Cl)c4C)c3)nc2c1 ?
FLuc counter: -2%

Results for Cc1ccccc1Oc1cccc(C(=O)/C(C#N)=C/N(C)C)c1 ?
ELG1 DNA repair: inconclusive; FLuc counter: inconclusive; Rab9 promoter act: 2%; SMN2 splice enh: -15%; ELG1 genotox: inconclusive; NPC1 promoter act: 2%

What do the screens show for `Cc1nc(-c2ccc(C)c(S(=O)(=O)N3CCC(C(=O)NCc4ccc(F)cc4)CC3)c2)no1`?
FLuc counter: -6%

What do the screens show for `O=C(Nc1ccc2c(c1)OCCO2)C1CCN(c2ncccn2)CC1`?
ELG1 DNA repair: inconclusive; FLuc counter: 15µM*; Rab9 promoter act: 28%; SMN2 splice enh: 24%; ELG1 genotox: inconclusive; NPC1 promoter act: 8%

How did COc1cc(/C=N\NC(=O)C2COc3ccccc3O2)cc(OC)c1O (stereo not drawn) do in these assays?
ELG1 DNA repair: 0%; FLuc counter: -4%; Rab9 promoter act: -1%; ELG1 genotox: 6%; NPC1 promoter act: -6%

What do the screens show for `Nc1ccc2oc(-c3cc(Br)ccc3Cl)nc2c1`?
ELG1 DNA repair: inconclusive; FLuc counter: inconclusive; Rab9 promoter act: 3%; SMN2 splice enh: 12%; ELG1 genotox: inconclusive; NPC1 promoter act: -1%

What do the screens show for `O=C(CN1C(=O)c2ccccc2S1(=O)=O)c1ccc(F)c(F)c1`?
ELG1 DNA repair: 30%; FLuc counter: 11µM*; Rab9 promoter act: inconclusive; ELG1 genotox: -2%; NPC1 promoter act: inconclusive

How did O=C(/C(=C/O)N=Nc1ccccc1Cl)c1ccccc1 do in these assays?
ELG1 DNA repair: inconclusive; FLuc counter: 21µM*; Rab9 promoter act: -4%; SMN2 splice enh: -27%; ELG1 genotox: -4%; NPC1 promoter act: 1%

What do the screens show for `O=C(OC1CCS(=O)(=O)c2sccc21)c1ccccc1` (stereo not drawn)?
ELG1 DNA repair: 0%; FLuc counter: -1%; Rab9 promoter act: -1%; SMN2 splice enh: -17%; ELG1 genotox: -2%; NPC1 promoter act: 1%

Results for COc1cc(/C=C2/C(=O)N(c3ccccc3)N=C2C)ccc1OS(=O)(=O)c1ccccc1 ?
ELG1 DNA repair: 18%; FLuc counter: -16%; Rab9 promoter act: 1%; SMN2 splice enh: 8%; ELG1 genotox: 3%; NPC1 promoter act: 1%

What do the screens show for `COc1cccc(-c2cc(C(=O)N3CCN(c4ccc(F)cc4)CC3)no2)c1`?
ELG1 DNA repair: -2%; FLuc counter: -16%; Rab9 promoter act: inconclusive; SMN2 splice enh: 8%; ELG1 genotox: 13%; NPC1 promoter act: 0%

Results for COc1ccc(-c2nc3cc(C)ccn3c2NC(=O)c2cccc(F)c2)cc1 ?
FLuc counter: inconclusive; SMN2 splice enh: 14%

What do the screens show for `CCOC(=O)C1CCCN(C(=O)c2cnn3c(C(F)(F)F)cc(-c4ccccc4)nc23)C1` (stereo not drawn)?
ELG1 DNA repair: -18%; FLuc counter: -1%; Rab9 promoter act: -3%; SMN2 splice enh: 6%; ELG1 genotox: -4%; NPC1 promoter act: -2%

How did O=C(CCCn1c(=O)c2cccn2c2ccccc21)Nc1cccc(Cl)c1 do in these assays?
FLuc counter: 12µM*

How did COc1cc(OC)cc(OC(=O)c2ccc3c(=O)n4c(nc3c2)CCC4)c1 do in these assays?
ELG1 DNA repair: 5%; FLuc counter: 15µM*; Rab9 promoter act: 0%; ELG1 genotox: 4%; NPC1 promoter act: 3%

How did O=C(Nc1ccc(-c2csc(-c3ccccc3)n2)cc1)c1ccccc1 do in these assays?
ELG1 DNA repair: -3%; FLuc counter: 0%; Rab9 promoter act: -2%; SMN2 splice enh: -6%; ELG1 genotox: 3%; NPC1 promoter act: -5%

How did Cc1ccc2nc(-c3ccc(C)s3)c(Nc3ccc4c(c3)OCCO4)n2c1 do in these assays?
FLuc counter: inconclusive; SMN2 splice enh: 13µM*

What do the screens show for `CCOC(=O)c1cccc(NC(=O)N2Cc3ccccc3Oc3ncccc32)c1`?
FLuc counter: 3%; SMN2 splice enh: -11%

How did Cn1c2ccccc2c2cc(/C=N/NC(=O)c3cc(O)cc(O)c3)ccc21 do in these assays?
ELG1 DNA repair: 1%; FLuc counter: 24µM*; Rab9 promoter act: inconclusive; ELG1 genotox: 6%; NPC1 promoter act: 2%

Results for O=C(NC1=NCCS1)c1sc2cc(F)ccc2c1Cl ?
ELG1 DNA repair: inconclusive; FLuc counter: 2.4µM*; Rab9 promoter act: 2.2µM*; SMN2 splice enh: 7.1µM*; ELG1 genotox: inconclusive; NPC1 promoter act: 5µM*

Results for CC(=O)N1CCc2cc(N=NC3=C(O)CCCC3=O)ccc21 ?
ELG1 DNA repair: inconclusive; FLuc counter: 15µM*; Rab9 promoter act: 3.5µM*; SMN2 splice enh: 171%; ELG1 genotox: inconclusive; NPC1 promoter act: inconclusive

How did COCCNc1nnnc2c1sc1nc(N3CCOCC3)c3c(c12)CC(C)(C)OC3 do in these assays?
ELG1 DNA repair: 4.1µM*; FLuc counter: -4%; Rab9 promoter act: 1%; SMN2 splice enh: -1%; ELG1 genotox: 5%; NPC1 promoter act: -3%

How did COC(=O)c1cc2oc3ccccc3c2n1Cc1c(F)cccc1Cl do in these assays?
FLuc counter: -10%; SMN2 splice enh: 8%
